Our source for the growth values is PubChem BioAssay (NCI).

The panel holds about 83,000 compounds, 20% with a hit somewhere; the sample as a whole holds those more often.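 In brief: 96-well plates, 48 h treatment, single concentration, percent growth endpoint.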 Unmarked numbers belong to inactive results. Active and inactive are the calls of the source. How the source made its calls: active means growth percent below 10; inactive means the rest.

Common to all, as to experiment: NCI-60 one-dose screen, 48 h (100 = growth as untreated, 0 = no growth, -100 = all killed)
Common to all, as to settings: 10 µM unless noted

Assay [1] has as its system HCT-15 colon.
Assay [2] concerns HT29 colon.
The subject of assay [3] is SNB-75 CNS.
Assay [4] deals with SNB-19 CNS.
In assay [5] the test system is U251 CNS.
The test system of assay [6] is PC-3 prostate.
Assay [7] relates to SK-MEL-5 melanoma.
The subject of assay [8] is UACC-62 melanoma.
Assay [9] concerns LOX IMVI melanoma.
In assay [10] the test system is SK-MEL-28 melanoma.
Assay [11] concerns SK-MEL-2 melanoma.
The test system of assay [12] is EKVX NSCLC.
Assay [13] has as its system SN12C renal.
Assay [14] has as its system UO-31 renal.
Assay [15] concerns TK-10 renal.
The test system of assay [16] is ACHN renal.
The test system of assay [17] is CAKI-1 renal.
Assay [18] deals with A498 renal.
Assay [19] has as its system CCRF-CEM leukemia.
Assay [20] has as its system MOLT-4 leukemia.

On to `CC1(C)CN(Cc2ccccc2)CCN1Cc1ccccc1`, for which the growth is 104% in assay [1]; 96.2% in assay [2]; 121% in assay [3]; 98.1% in assay [4]; 92.3% in assay [5]; 95.4% in assay [6]. In addition, the growth in assay [7] was 97.8%; in [8] it was 97.9%; in assay [9], 98.6%; in [10], 111%; in assay [11] it was 103%; in assay [12], 106%. For the same compound, the growth in assay [13] is 96.1%; in assay [14] it was 93.6%; in [15] it was 96.3%; in [16], 109%; in assay [17], 102%; in assay [18] it was 85.8%. For the same compound, the growth in [19] was 90.9%; in assay [20] it was 100%.
On to `Cc1c2c(cc[n+]1Cc1ccccc1)c1ccc(OCC3CCCCC3)cc1n2CC1CCCCC1`, for which the growth in assay [1] is -81.7% (active); in assay [2], -79% (active); in assay [3], -87.3% (active); in [4] it was -90.7% (active); in [5], -92.5% (active); in [6], -75.8% (active). Also, the growth in [7] was -100% (active); in [8], -94% (active); in assay [9] it was -95.6% (active); in assay [10] it was -95.8% (active); in assay [11], -86.5% (active); in assay [12], -75.5% (active). Also, the growth in [13] was -91.9% (active); in assay [14], -93.1% (active); in assay [15] it was -93.6% (active); in assay [16], -100% (active); in assay [17] it was -92.5% (active); in [18], -97.4% (active). For the same compound, the growth was -36.2% (active) in assay [19] and -64.5% (active) in assay [20].
`CC(=O)c1c[nH]c2ccc(-c3ccnc(Nc4ccc(NC(=O)c5cccc(F)c5)c(CN5CCOCC5)c4)n3)cc12`: the growth in assay [1] was 0.545% (active); in [2], 7.18% (active); in assay [3], -56.1% (active); in assay [4], 0.141% (active); in [5] it was 8.5% (active); in assay [6] it was -0.531% (active). Also, the growth in assay [7] was -74% (active); in [8] it was -41.2% (active); in assay [9] it was -3.87% (active); in assay [10], 1.85% (active); in assay [11], -15.6% (active); in assay [12], -24.1% (active). The growth was -4.7% (active) in assay [13]; 2.38% (active) in [14]; 1.22% (active) in assay [15]; -12.1% (active) in assay [16]; -1.58% (active) in assay [17]; -62.8% (active) in [18]. Moreover, the growth was 2.24% (active) in assay [19] and 1.65% (active) in assay [20].
As for `Fc1ccc(C2CC(c3cccc(Nc4ccncc4)c3)=NN2c2cc(Cl)cc(Cl)c2)cc1` (stereo not drawn), the growth in assay [1] is -42.3% (active); in assay [2], -21.5% (active); in assay [3], 72.2%; in assay [4] it was 82.3%; in assay [5], -29.5% (active); in assay [6] it was 26%. Moreover, the growth is 84.7% in assay [7]; 98.7% in assay [8]; -83% (active) in assay [9]; 20.2% in assay [10]; 105% in [11]; 80% in [12]. Moreover, the growth in [13] was 72%; in assay [14], 47.6%; in assay [15], 74.8%; in [16] it was 43.3%; in assay [17] it was 31.1%; in assay [18], 94.5%. For the same compound, the growth in assay [19] was 0.277% (active); in [20], 1.57% (active).
`O=C(N/N=C/c1cccc(O)c1)c1ccccc1Nc1cccc(C(F)(F)F)c1`: the growth in assay [1] was 72.2%; in assay [2] it was 106%; in [3] it was 79.7%; in assay [4], 88.1%; in assay [5] it was 82.4%; in [6], 81.9%. For the same compound, the growth in [7] is 82.5%; in assay [8], 80.7%; in assay [9], 66.7%; in assay [10] it was 96.6%; in assay [11], 111%; in [12], 69.9%. In addition, the growth was 93.5% in [13]; 58% in [14]; 97.5% in assay [15]; 95.4% in [16]; 36.9% in [17]; 92.3% in assay [18]. In addition, the growth in assay [19] was 3.83% (active).
For the compound `C#Cc1cccc(NC(=O)Nc2cccc(N=C=S)c2)c1`, the growth was 105% [8.25 µM] in assay [1]; 113% [8.25 µM] in assay [2]; 89.3% [8.25 µM] in assay [3]; 96.6% [8.25 µM] in [4]; 96.9% [8.25 µM] in assay [5]; 94.6% [8.25 µM] in assay [6]. In addition, the growth in [7] is 95.7% [8.25 µM]; in [8], 89.4% [8.25 µM]; in assay [9], 102% [8.25 µM]; in assay [10], 103% [8.25 µM]; in assay [11] it was 109% [8.25 µM]; in [12], 99.7% [8.25 µM]. Further, the growth is 97.6% [8.25 µM] in assay [13]; 87.7% [8.25 µM] in assay [14]; 119% [8.25 µM] in [15]; 103% [8.25 µM] in assay [16]; 94.7% [8.25 µM] in [17]; 85% [8.25 µM] in assay [18]. Besides, the values for the growth in assay [19] and in assay [20] were 96.1% [8.25 µM] and 97.8% [8.25 µM], respectively.
For the compound `O=S(=O)(c1ccccc1)N1CCCc2ccccc21`, the growth in assay [1] is 99.3%; in [2], 99.8%; in assay [3], 95%; in [4], 97.2%; in assay [5], 90.3%; in [6], 91.3%. In addition, the growth in assay [7] is 102%; in assay [8], 91.7%; in assay [9], 96.4%; in assay [10], 105%; in [11], 103%; in [12] it was 101%. Besides, the growth was 98.9% in assay [13]; 80.4% in assay [14]; 94.5% in [15]; 99.4% in assay [16]; 101% in assay [17]; 77.1% in [18]. Besides, the growth in [19] was 92.4%; in assay [20], 94.6%.
As for `COc1cc2nc(-c3ccc(C#N)cc3)[nH]c(=O)c2cc1OC`, the growth in assay [1] was 107%; in assay [2], 113%; in [3], 109%; in [4], 98.9%; in assay [5], 100%; in [6] it was 105%. In addition, the growth in assay [7] is 96.8%; in assay [8] it was 87.8%; in assay [9], 90.8%; in assay [10], 102%; in assay [11], 128%; in assay [12], 98.7%. Also, the growth in [13] was 91.7%; in [14] it was 97.4%; in [15], 271%; in assay [16], 118%; in [17], 92%; in assay [18], 120%. The growth in assay [19] was 188%.
